This note sets out measurements from PubChem BioAssay (NCI).

The structures appear in SMILES notation. The panel holds about 83,000 compounds, 20% with a hit somewhere; the sample as a whole holds those more often.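 Each cell line was grown in a 96-well plate and treated with one concentration of compound for 48 hours. Values below 10 were considered active.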 Unmarked numbers belong to inactive results. Calls of active or inactive are those of the source.

Among the test systems are K-562 leukemia; MALME-3M melanoma; MDA-MB-231 breast; RXF 393 renal; SF-268 CNS; SF-295 CNS; SF-539 CNS; UACC-257 melanoma; M14 melanoma; HCT-15 colon; HT29 colon; SNB-75 CNS; SNB-19 CNS; U251 CNS; PC-3 prostate; SK-MEL-5 melanoma; UACC-62 melanoma; LOX IMVI melanoma; SK-MEL-28 melanoma; SK-MEL-2 melanoma.
Common to all, as to assay: NCI-60 one-dose screen, 48 h (100 = growth as untreated, 0 = no growth, -100 = all killed)
Common to all, as to settings: 10 µM unless noted

Take `O=C1Nc2ccc(Cl)cc2/C1=C/c1ccc(OCC(=O)c2ccc(Br)cc2)cc1`: the growth was 102% with K-562 leukemia; 84.5% with MALME-3M melanoma; 76.2% in the assay on MDA-MB-231 breast; 114% with RXF 393 renal; 94% in the assay on SF-268 CNS; 99.9% in the assay on SF-295 CNS. For the same compound, the growth in the assay with SF-539 CNS was 102%; with UACC-257 melanoma, 100%; in the assay with M14 melanoma, 95.6%; in the assay on HCT-15 colon it was 99.2%; with HT29 colon, 103%; in the assay on SNB-75 CNS, 75.7%. Further, the growth with SNB-19 CNS is 89.7%; with U251 CNS, 98.3%; with PC-3 prostate, 81.8%; in the assay on SK-MEL-5 melanoma it was 96.9%; in the assay on UACC-62 melanoma, 83.4%; in the assay with LOX IMVI melanoma, 108%. Also, the growth with SK-MEL-28 melanoma is 99.3%; in the assay with SK-MEL-2 melanoma, 113%.
Take `COc1cccc(N2CCN(c3ncnc4c3[nH]c3ccc(F)cc34)C[C@@H]2C)c1`: the growth was -36% (active) with K-562 leukemia; -26.4% (active) in the assay on MALME-3M melanoma; -4.16% (active) in the assay on MDA-MB-231 breast; -27.1% (active) in the assay with RXF 393 renal; -1.64% (active) in the assay on SF-268 CNS; -14.9% (active) with SF-295 CNS. Moreover, the growth is -32.2% (active) in the assay with SF-539 CNS; -27.6% (active) with UACC-257 melanoma; -84.7% (active) in the assay on M14 melanoma; 18.6% with HCT-15 colon; 5.69% (active) with HT29 colon; -59% (active) in the assay with SNB-75 CNS. For the same compound, the growth in the assay with SNB-19 CNS is -12% (active); with U251 CNS, -31.5% (active); with PC-3 prostate, -42.3% (active); with SK-MEL-5 melanoma, -90.9% (active); with UACC-62 melanoma, -70.8% (active); with LOX IMVI melanoma it was 0.646% (active). Moreover, the figures for the growth with SK-MEL-28 melanoma and with SK-MEL-2 melanoma were -26.8% (active) and -94.9% (active), respectively.
Regarding `Cc1nc(-c2cc3ccccc3oc2=O)ccc1C(=O)/C=C/c1ccc(N2CCOCC2)cc1`, the growth with K-562 leukemia is 38%; in the assay on MALME-3M melanoma, 57.5%; with MDA-MB-231 breast, 54.3%; in the assay with RXF 393 renal, 89.6%; in the assay on SF-268 CNS, 75.3%; with SF-295 CNS, 66%. For the same compound, the growth with SF-539 CNS is 45.2%; in the assay on UACC-257 melanoma, 89%; in the assay with M14 melanoma it was 45.6%; in the assay with HCT-15 colon, 54.5%; with HT29 colon, 80.4%; in the assay with SNB-75 CNS it was 58.9%. Further, the growth in the assay with SNB-19 CNS is 79.9%; in the assay on U251 CNS it was 89.8%; in the assay on PC-3 prostate, 86.6%; in the assay with SK-MEL-5 melanoma, 71.5%; with UACC-62 melanoma, 52.1%; in the assay on LOX IMVI melanoma, 31.3%. Moreover, the growth in the assay on SK-MEL-28 melanoma is 72.8%; in the assay on SK-MEL-2 melanoma it was 91.4%.
Consider `COc1cc2cc(Oc3ccc(NC(=O)c4cccc(C(F)(F)F)c4)cc3)c(C)nc2cc1OCCN1CCCCC1`, for which the growth in the assay with K-562 leukemia is -48.2% (active); in the assay on MALME-3M melanoma it was -86.1% (active); with MDA-MB-231 breast, -100% (active); in the assay with RXF 393 renal it was -16% (active); in the assay on SF-268 CNS, 81.5%; in the assay on SF-295 CNS, 7.09% (active). In addition, the growth in the assay with SF-539 CNS is -68.8% (active); in the assay on UACC-257 melanoma, -87.3% (active); in the assay with M14 melanoma it was -86.7% (active); with HCT-15 colon, -88.8% (active); in the assay with HT29 colon it was -50.7% (active); in the assay on SNB-75 CNS, 90.8%. The growth is 90.2% in the assay with SNB-19 CNS; -63.8% (active) in the assay with U251 CNS; 33.1% with PC-3 prostate; 38.7% in the assay on SK-MEL-5 melanoma; -65.8% (active) in the assay on UACC-62 melanoma; -93.6% (active) with LOX IMVI melanoma. For the same compound, the growth with SK-MEL-28 melanoma is -88.5% (active); in the assay with SK-MEL-2 melanoma, 74%.
As for `COc1ccc(COc2ccc(/C=C3/C(=O)Nc4cc(Cl)ccc43)cc2)cc1`, the growth in the assay on K-562 leukemia is 113%; in the assay with MALME-3M melanoma, 86.6%; in the assay on MDA-MB-231 breast, 91.2%; with RXF 393 renal, 105%; in the assay with SF-268 CNS, 99.5%; in the assay on SF-295 CNS it was 101%. Besides, the growth with SF-539 CNS is 85.8%; with UACC-257 melanoma, 106%; in the assay with M14 melanoma, 97.7%; in the assay on HCT-15 colon, 104%; with HT29 colon, 107%; in the assay with SNB-75 CNS it was 83.8%. The growth with SNB-19 CNS was 100%; in the assay with U251 CNS it was 96.8%; with PC-3 prostate, 86.1%; with SK-MEL-5 melanoma it was 96.7%; in the assay with UACC-62 melanoma, 88.6%; in the assay with LOX IMVI melanoma it was 94.8%. Further, the growth with SK-MEL-28 melanoma was 98.7%; with SK-MEL-2 melanoma, 114%.
With `C/C(=C(/c1ccc(Cl)cc1)c1ccc(OCCN)cc1)c1ccc(C)cc1`, the growth in the assay on K-562 leukemia was 90.8%; in the assay on MALME-3M melanoma, 101%; in the assay with MDA-MB-231 breast it was 94.4%; in the assay with RXF 393 renal, 112%; in the assay on SF-268 CNS, 100%; in the assay with SF-295 CNS, 98.7%. The growth in the assay on SF-539 CNS was 93.8%; in the assay on UACC-257 melanoma, 104%; with M14 melanoma it was 102%; in the assay on HCT-15 colon it was 101%; with HT29 colon, 111%; in the assay with SNB-75 CNS, 94.6%. Besides, the growth is 92.6% in the assay with SNB-19 CNS; 101% in the assay with U251 CNS; 94.6% in the assay on PC-3 prostate; 106% in the assay on SK-MEL-5 melanoma; 88.6% in the assay with UACC-62 melanoma; 105% with LOX IMVI melanoma. For the same compound, the growth with SK-MEL-28 melanoma is 99.6%; with SK-MEL-2 melanoma, 112%.
With `CN(C)CCCNc1c2ccc(Cl)cc2nc2c1oc1ccccc12`, the growth in the assay with K-562 leukemia was 3.28% (active); with MALME-3M melanoma, 14.6%; in the assay with MDA-MB-231 breast, -17.5% (active); in the assay with RXF 393 renal, -68.1% (active); with SF-268 CNS it was 23%; in the assay with SF-295 CNS, -25.1% (active). For the same compound, the growth is -68.7% (active) in the assay on SF-539 CNS; 32% with UACC-257 melanoma; 15.5% with M14 melanoma; -20.6% (active) in the assay on HCT-15 colon; -22.2% (active) with HT29 colon; 29.9% in the assay with SNB-75 CNS. Also, the growth in the assay with SNB-19 CNS is 16.5%; in the assay with U251 CNS, 18.8%; in the assay with PC-3 prostate it was 13.7%; in the assay on SK-MEL-5 melanoma, -98.1% (active); in the assay on UACC-62 melanoma, 13.4%; in the assay on LOX IMVI melanoma it was -83.4% (active). For the same compound, the growth is 16.4% in the assay on SK-MEL-28 melanoma and 21.3% with SK-MEL-2 melanoma.
In the case of `N/C(=N\c1nc2c(Cl)cc(Cl)cc2s1)C(Cl)(Cl)Cl`, the growth with K-562 leukemia is 71.3%; in the assay with MALME-3M melanoma, 91.7%; with MDA-MB-231 breast, 38.4%; in the assay on RXF 393 renal, 53.7%; with SF-268 CNS, 75.7%; in the assay with SF-295 CNS, 11.3%. Also, the growth with SF-539 CNS is 44.5%; in the assay with UACC-257 melanoma it was 78.1%; with M14 melanoma, 93.3%; with HCT-15 colon, 57.5%; in the assay on HT29 colon, 8.65% (active); in the assay on SNB-75 CNS, 7.23% (active). The growth in the assay on SNB-19 CNS was 46.8%; in the assay on U251 CNS, 21%; in the assay with PC-3 prostate it was 37.5%; with SK-MEL-5 melanoma, 87%; with UACC-62 melanoma, 40.3%; in the assay with LOX IMVI melanoma, 1.92% (active). Also, the results for the growth with SK-MEL-28 melanoma and with SK-MEL-2 melanoma were 54.9% and 80.5%, respectively.
